# Test results reported in article PMC7862700, “An all-to-all approach to the identification of sequence-specific readers for epigenetic DNA modifications on cytosine”.
# Assays:
# Test in all cases: DAPPL (digital affinity profiling via proximity ligation, sequencing); 10 mM Tris-HCl pH 7.5, 50 mM NaCl, 1 mM DTT, 4% glycerol, room temperature, 30 min; GST-TFs on glutathione beads, 16-mer random dsDNA library, 0.1% formaldehyde crosslink after washing; high values mean tight binding
# Conditions in all cases: protein: recombinant; tags: N-terminal GST; dsDNA, one strand shown
# [1] = biological target: T1, FLI1 (Homo sapiens, UniProt Q01543 1-452)
# T1 sequence: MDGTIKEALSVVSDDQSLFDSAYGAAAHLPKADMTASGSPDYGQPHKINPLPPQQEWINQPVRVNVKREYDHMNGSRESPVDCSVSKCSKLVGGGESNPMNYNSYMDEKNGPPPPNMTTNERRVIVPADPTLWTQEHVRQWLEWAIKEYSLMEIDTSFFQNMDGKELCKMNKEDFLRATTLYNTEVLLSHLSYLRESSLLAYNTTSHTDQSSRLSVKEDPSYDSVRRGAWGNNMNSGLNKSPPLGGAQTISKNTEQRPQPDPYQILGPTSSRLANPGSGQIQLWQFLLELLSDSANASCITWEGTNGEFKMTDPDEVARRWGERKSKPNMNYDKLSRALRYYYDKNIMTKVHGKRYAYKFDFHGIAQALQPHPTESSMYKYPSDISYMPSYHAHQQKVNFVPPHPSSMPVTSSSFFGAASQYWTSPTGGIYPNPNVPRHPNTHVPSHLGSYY
# Method in brief: (§1)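 After expression in yeast as GST fusions, human transcription factors were bound to glutathione beads, DNA-barcoded and mixed with a tag-only sample. The pools were incubated with 200 nmole of a 16-mer random double-stranded DNA library in Tris/NaCl/DTT/glycerol buffer (30 min, room temperature), washed and crosslinked with 0.1% formaldehyde. Proximity ligation with BsaI/T4 ligase ran for 1 h at 37 °C, before PCR amplification and sequencing on an Illumina NextSeq500. Binding signal is a hexamer's read frequency for a factor divided by its frequency for the tag-only sample.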
# [2] = biological target: T2, ELK1 (Homo sapiens, UniProt P19419 1-428)
# T2 sequence: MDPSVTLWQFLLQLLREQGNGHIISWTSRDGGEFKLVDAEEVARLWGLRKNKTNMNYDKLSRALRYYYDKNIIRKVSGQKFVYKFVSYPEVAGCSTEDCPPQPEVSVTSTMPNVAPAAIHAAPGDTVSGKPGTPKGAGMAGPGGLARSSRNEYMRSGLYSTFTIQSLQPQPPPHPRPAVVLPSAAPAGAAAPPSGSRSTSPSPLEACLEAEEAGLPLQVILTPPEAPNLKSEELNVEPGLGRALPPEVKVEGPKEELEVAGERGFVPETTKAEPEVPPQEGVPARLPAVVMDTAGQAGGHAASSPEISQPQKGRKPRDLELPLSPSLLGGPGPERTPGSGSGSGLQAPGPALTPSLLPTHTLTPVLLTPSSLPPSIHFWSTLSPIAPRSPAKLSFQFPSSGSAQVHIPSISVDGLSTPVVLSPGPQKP
# Method in brief: as §1
# [3] = biological target: T3, GABPA (Homo sapiens, UniProt Q06546 1-454)
# T3 sequence: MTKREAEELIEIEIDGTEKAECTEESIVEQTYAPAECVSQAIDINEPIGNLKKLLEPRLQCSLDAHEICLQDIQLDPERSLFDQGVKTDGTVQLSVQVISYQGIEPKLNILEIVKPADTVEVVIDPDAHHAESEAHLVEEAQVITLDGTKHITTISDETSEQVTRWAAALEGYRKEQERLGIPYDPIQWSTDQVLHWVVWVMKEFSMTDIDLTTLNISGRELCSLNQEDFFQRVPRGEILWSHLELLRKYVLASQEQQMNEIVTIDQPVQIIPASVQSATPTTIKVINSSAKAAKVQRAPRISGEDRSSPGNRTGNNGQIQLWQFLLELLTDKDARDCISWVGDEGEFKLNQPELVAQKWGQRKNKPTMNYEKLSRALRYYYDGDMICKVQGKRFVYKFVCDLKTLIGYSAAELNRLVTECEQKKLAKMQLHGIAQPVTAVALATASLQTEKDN
# Method in brief: as §1
# [4] = biological target: T4, ERG (Homo sapiens, UniProt P11308 1-479)
# T4 sequence: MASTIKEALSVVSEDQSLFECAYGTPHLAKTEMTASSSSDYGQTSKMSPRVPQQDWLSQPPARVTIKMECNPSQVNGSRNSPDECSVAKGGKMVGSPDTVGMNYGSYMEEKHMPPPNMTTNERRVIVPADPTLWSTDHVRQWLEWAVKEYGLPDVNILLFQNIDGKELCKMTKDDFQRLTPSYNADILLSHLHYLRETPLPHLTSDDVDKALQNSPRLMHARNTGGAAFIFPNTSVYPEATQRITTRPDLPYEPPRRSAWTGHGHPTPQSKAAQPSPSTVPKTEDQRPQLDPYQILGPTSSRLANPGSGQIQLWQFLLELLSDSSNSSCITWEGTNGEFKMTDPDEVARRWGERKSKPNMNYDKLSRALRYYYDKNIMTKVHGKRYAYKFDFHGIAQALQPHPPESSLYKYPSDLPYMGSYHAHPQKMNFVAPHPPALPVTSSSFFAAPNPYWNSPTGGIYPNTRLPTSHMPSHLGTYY
# Method in brief: as §1
# [5] = biological target: ELF1 (Homo sapiens, UniProt P32519 1-619)
# Chain of ELF1 (P32519 whole entry): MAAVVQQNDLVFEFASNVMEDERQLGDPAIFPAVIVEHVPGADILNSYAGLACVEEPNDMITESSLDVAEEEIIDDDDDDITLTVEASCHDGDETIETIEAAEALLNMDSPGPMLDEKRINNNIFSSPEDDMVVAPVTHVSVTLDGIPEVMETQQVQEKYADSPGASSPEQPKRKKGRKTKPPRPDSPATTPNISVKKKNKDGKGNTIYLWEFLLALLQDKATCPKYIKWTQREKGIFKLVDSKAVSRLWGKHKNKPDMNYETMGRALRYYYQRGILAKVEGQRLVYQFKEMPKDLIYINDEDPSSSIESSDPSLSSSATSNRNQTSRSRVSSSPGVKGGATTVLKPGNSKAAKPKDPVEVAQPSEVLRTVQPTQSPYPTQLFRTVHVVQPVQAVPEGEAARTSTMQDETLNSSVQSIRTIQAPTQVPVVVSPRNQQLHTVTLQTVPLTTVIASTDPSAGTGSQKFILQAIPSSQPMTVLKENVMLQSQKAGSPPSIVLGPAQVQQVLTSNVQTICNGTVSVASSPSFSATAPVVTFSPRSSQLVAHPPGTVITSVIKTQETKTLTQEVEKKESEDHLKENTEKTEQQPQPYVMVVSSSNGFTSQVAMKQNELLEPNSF
# Method in brief: as §1
# [6] = biological target: T5, EHF (Homo sapiens, UniProt Q9NZC4 1-300)
# T5 sequence: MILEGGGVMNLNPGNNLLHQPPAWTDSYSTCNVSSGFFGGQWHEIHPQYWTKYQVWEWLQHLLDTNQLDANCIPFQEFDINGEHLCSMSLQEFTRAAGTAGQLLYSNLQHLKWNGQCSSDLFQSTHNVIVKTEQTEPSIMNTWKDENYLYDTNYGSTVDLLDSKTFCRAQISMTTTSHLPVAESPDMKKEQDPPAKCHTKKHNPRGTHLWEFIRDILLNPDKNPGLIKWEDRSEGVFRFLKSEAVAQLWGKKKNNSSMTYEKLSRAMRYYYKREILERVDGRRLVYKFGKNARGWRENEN
# Method in brief: as §1
# [7] = biological target: SPI1 (Homo sapiens, UniProt P17947 1-270)
# Method in brief: as §1
# [8] = biological target: SPIB (Homo sapiens, UniProt Q01892 1-262)
# Chain of SPIB (Q01892 whole entry): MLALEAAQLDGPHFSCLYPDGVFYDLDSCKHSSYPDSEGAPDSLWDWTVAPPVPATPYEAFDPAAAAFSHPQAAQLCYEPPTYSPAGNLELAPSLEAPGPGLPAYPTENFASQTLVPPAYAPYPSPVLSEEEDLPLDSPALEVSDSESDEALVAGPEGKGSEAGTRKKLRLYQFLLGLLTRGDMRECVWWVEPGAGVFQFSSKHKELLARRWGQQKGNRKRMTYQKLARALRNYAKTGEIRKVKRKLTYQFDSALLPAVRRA
# Method in brief: as §1
# [9] = biological target: T6, FEV (Homo sapiens, UniProt Q99581 1-238)
# T6 sequence: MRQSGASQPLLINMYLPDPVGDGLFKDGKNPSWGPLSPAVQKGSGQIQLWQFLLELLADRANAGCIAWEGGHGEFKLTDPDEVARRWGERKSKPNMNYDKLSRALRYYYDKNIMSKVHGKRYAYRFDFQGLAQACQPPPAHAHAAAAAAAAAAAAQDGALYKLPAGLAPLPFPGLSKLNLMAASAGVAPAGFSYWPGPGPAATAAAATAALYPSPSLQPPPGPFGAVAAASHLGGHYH
# Method in brief: as §1
sequence,measurement,setting,value
TGGACC,binding signal,[1],"1.11 fold enrichment (6-mer frequency, TF over GST control)"
same,binding signal,[2],"1.03 fold enrichment (6-mer frequency, TF over GST control)"
same,binding signal,[3],"1.09 fold enrichment (6-mer frequency, TF over GST control)"
same,binding signal,[4],"1.04 fold enrichment (6-mer frequency, TF over GST control)"
same,binding signal,[5],"1.06 fold enrichment (6-mer frequency, TF over GST control)"
same,binding signal,[6],"1.1 fold enrichment (6-mer frequency, TF over GST control)"
same,binding signal,[7],"1.1 fold enrichment (6-mer frequency, TF over GST control)"
same,binding signal,[8],"1.02 fold enrichment (6-mer frequency, TF over GST control)"
same,binding signal,[9],"1.17 fold enrichment (6-mer frequency, TF over GST control)"
